Screening data from PubChem.
hgDAF-12 ag = hgDAF-12 agonism, primary luciferase screen; activation, % at 6.8 µM; HEK293 GAL4-hgDAF12 UAS-luciferase reporter, agonist luminescence; normalized to butyrate control; AID 687014; 370,000 compounds, 1.8% hits;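 active = activation above a cutoff set at the mean of all screened compounds plus 3 SD, cut at about 10% in these data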
hcDAF-12 act = H. contortus DAF-12 activation, primary screen | HEK293 hcDAF-12 lit1-tk-luc reporter, luminescence; 0% DMSO, 100% Δ7-dafachronic acid | activation, % at 6.8 µM | 370,000 compounds, 1.4% hits | AID 652067;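 active = activation above the mean of all tested compounds plus 3 SD, cut at about 5.5% in these data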
DAX1 inh-1 = inhibitors of DAX1 repression of SF-1 activated StAR promoter | AID 652010 | HEK293T StAR-luciferase reporter, SF-1/DAX-1 repression relief | inhibition, % at 6.8 µM | 370,000 compounds, 1.1% hits;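 active = inhibition above the mean over all tested compounds plus 3 SD, cut at about 3.6% in these data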;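 also: higher inhibition means more luminescence from relief of DAX-1 repression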
DAX1 inh-2 = NR0B1 (DAX1) inhibition; P51843; HEK293 Gal4-DAX1 luciferase reporter, luminescence; inhibition, % at 6.75 µM; 340,000 compounds, 0.99% hits; AID 504766;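 active = inhibition above the mean over all tested compounds plus 3 SD, cut at about 4.2% in these data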;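 also: inhibition shows as a rise in luminescence from relieved DAX1 repression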
Target sequence (P51843 207-470 limits assumed): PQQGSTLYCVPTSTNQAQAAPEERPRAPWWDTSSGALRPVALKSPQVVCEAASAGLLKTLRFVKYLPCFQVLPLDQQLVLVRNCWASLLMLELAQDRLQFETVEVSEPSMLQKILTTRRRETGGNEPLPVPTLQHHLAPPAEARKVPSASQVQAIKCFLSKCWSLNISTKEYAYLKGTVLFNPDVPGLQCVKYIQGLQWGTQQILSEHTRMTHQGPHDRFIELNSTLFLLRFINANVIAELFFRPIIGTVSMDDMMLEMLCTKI
Rev-erbA mod = Rev-erb alpha (human) modulation; P20393; Rev-erbα–FITC-DNA binding, fluorescence polarization, 90 min; activity, % at 10 µM; 370,000 compounds, 0.79% hits;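 active = activity above about 14%, limit read from the data; passing the limit was not always enough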
ssDAF-12 act = S. stercoralis DAF-12 activation, primary screen; 370,000 compounds, 1% hits; HEK293 ssDAF-12/GRIP1 lit1-tk-luc reporter, luminescence; % of 3 µM dafachronic acid response; activation, % at 6.8 µM;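 active = activation above the mean over all tested compounds plus 3 SD, cut at about 0.9% in these data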
DAX1 conf = NR0B1 (human) inhibition, confirmation. shares compounds with DAX1 inh-1. HEK293T StAR-promoter luciferase reporter, SF-1/DAX-1 repression. inhibition, % at 6.8 µM. 2,400 compounds, 87% hits. AID 652134;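 active = inhibition above the average of every tested compound plus 3 SD, cut at about 3.8% in these data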;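 also: active compounds raise luminescence by relieving repression of the StAR reporter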
SF1 AF2mut Luc = counter-screen for DAX1 inhibitors: nonselective inhibitors with SF-1 AF2 mutant; shares compounds with DAX1 inh-1; HEK293 StAR-luciferase, luminescence; inhibition, % at 6.8 µM; 2,400 compounds, 78% hits;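 active = inhibition above the mean of all tested compounds plus 3 SD, cut at about 3% in these data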
LXR ag = LXR-beta agonism as hcDAF-12 counter-screen; shares compounds with hcDAF-12 act; HEK293 Gal4-LXR tk-luc reporter, luminescence, 24 h; normalized: DMSO 0%, positive control 100%; activation, % at 6.8 µM; 3,400 tested, under 10 active; AID 743027;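 active = mean percent activation of the reporter above a cutoff set as the average over tested compounds plus their standard deviation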
hcDAF12 ag = hcDAF-12 agonism, confirmation assay | shares compounds with hcDAF-12 act | HEK293 hcDAF-12 lit1-tk-luc reporter, luminescence; % of Δ7-dafachronic acid response | activation, % at 6.8 µM | 3,400 compounds, 61% hits | AID 743032;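 active = mean activation across triplicate tests above the threshold derived from the earlier primary screen, cut at about 5.5% in these data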
hgDAF12 conf = confirmation of H. glycines DAF-12 agonists; shares compounds with hgDAF-12 ag; HEK293 GAL4-hgDAF12 luciferase reporter, agonist mode; percent of butyrate response; activation, % at 6.8 µM; 3,300 compounds, 80% hits;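 active = mean activation over triplicate wells above the hit cutoff derived from the earlier primary screen, cut at about 11% in these data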
LXR ag 2 = LXR-beta agonism as DAF-12 counter-screen. activation, % at 6.8 µM. 3,300 tested, under 10 active. AID 743051. HEK293 Gal4-LXR luciferase reporter, 24 h. shares compounds with hgDAF-12 ag;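 active = mean activation of the triplicate above a set limit carried over from the primary screen, none filed active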
A number is an active result; . = inactive; / = not tested or not shown. A selection: hits, their analogues and other compounds. The true share with any hit is near 4.8%.

SMILES	hgDAF-12 ag	hcDAF-12 act	DAX1 inh-1	DAX1 inh-2	Rev-erbA mod	ssDAF-12 act	LXR ag	hcDAF12 ag	others
CN(C)C(Cc1ccccc1)C(=O)c1c[nH]c2ccccc12 (configuration not stated)	.	6.8	.	.	.	.	.	.
CCN1C(=O)N(CC)C(=O)C2(Cc3ccccc3N3CCN(c4ccccc4)CC32)C1=O (configuration not stated)	.	8.7	.	/	.	.	.	.
COc1cccc(NC2=NCCS2)c1	.	.	.	/	.	.	/	/
COc1ccc2nc(NC3=NCCN3)sc2c1	12	10	.	.	.	1.0	.	7.4
CNC(=O)Oc1cccc(-c2cn3cc(Cl)ccc3n2)c1	13	15	5.8	.	.	2.5	.	16	DAX1 conf=14;SF1 AF2mut Luc=5.1
CN1c2ccc(Br)cc2[C@@H]2NCC[C@@H]2[C@@H]1CO	.	.	.	/	.	.	/	/
CCCCn1c(=O)c(C(=O)Nc2ccccc2)c(O)c2ccccc21	.	7.1	.	.	.	.	.	7.6
C=C1[C@@H](C)C2[C@H](Cc3ccccc3)NC(=O)[C@]23[C@H](OC(C)=O)/C=C/[C@@](C)(O)C(=O)[C@@H](C)C/C=C/[C@H]3[C@@H]1O (some centres not stated)	.	.	13	/	.	.	/	/	DAX1 conf=17;SF1 AF2mut Luc=.
COc1ccc(C(C)=O)cc1CC(C(=O)c1ccc(Br)cc1)N(C)C (configuration not stated)	14	.	.	.	.	.	/	/	hgDAF12 conf=.;LXR ag 2=.
Cc1c(P(=S)(c2ccccc2)c2ccccc2)c2ccccc2n1C	.	.	/	/	.	.	/	/
c1ccc2c(CN3CCCCC3)c[nH]c2c1	.	.	.	.	.	.	/	/
Fc1ccc2nc(-c3ccc(CN4CCC(n5nnc6ccccc65)CC4)cc3)c(-c3ccccc3)nc2c1	.	.	.	/	.	.	/	/
CCn1c(O)c(C=Nc2cc(Cl)ccc2Cl)c(=O)n(CC)c1=O	.	6.8	.	.	.	.	.	.
O=Cc1c(C(=O)O)n(Cc2ccccc2F)c2ccccc12	.	7.9	.	.	.	.	.	.
Clc1ccccc1NC1=NCCCS1	.	.	.	.	.	.	/	/
CCC1(C)CC(=O)NC(=O)C1	/	/	/	/	.	/	/	/
c1ccc(-c2nc3ccccc3nc2-c2ccc(CN3CCC(n4nnc5ccccc54)CC3)cc2)cc1	.	.	.	/	.	.	/	/
Clc1ccccc1Nc1ncnc(-n2cccc2)n1	13	11	.	.	.	.	.	9.2
CN(C)c1ccc2c(c1)N=C(c1ccco1)OP2(=S)N1CCOCC1 (configuration not stated)	.	7.6	.	.	.	1.9	.	.
O=C1C(=O)N(c2ccccc2)P(=O)(N(CCCl)CCCl)N1c1ccccc1	12	.	8.1	.	.	.	/	/	DAX1 conf=6.2;SF1 AF2mut Luc=3.0
Clc1cc(Cl)cc(CN2Cc3ccccc3-n3nncc3C2)c1	.	.	.	/	.	.	/	/
COc1ccc(P2(=O)Nc3ccccc3N2)cc1	.	8.0	.	.	.	1.4	.	.
COC(=O)C1C(c2ccc(C)cc2)CC2CCC1N2C (configuration not stated)	.	.	.	/	.	.	/	/
C=CCn1c(O)c(/C=C2\C=Nc3ccccc32)c(=O)[nH]c1=O	.	6.7	.	/	.	.	.	.
Cc1nnc2n1-c1sc(CCC(=O)N3CCOCC3)cc1C(c1ccccc1Cl)=NC2	/	/	/	/	.	/	/	/
SMILES	hgDAF-12 ag	hcDAF-12 act	DAX1 inh-1	DAX1 inh-2	Rev-erbA mod	ssDAF-12 act	LXR ag	hcDAF12 ag	others
C=C1[C@@H](C)[C@H]2[C@H](Cc3ccccc3)NC(=O)[C@]23OC(=O)/C=C/[C@H](O)CCC[C@@H](C)C/C=C/[C@H]3[C@@H]1O	.	.	.	.	.	.	/	/
CC(C)C(Br)C(=O)NC(N)=O (configuration not stated)	/	/	/	/	.	/	/	/
C/C(=N\NC(=O)c1ccccc1)c1c(O)n(C2CCCCC2)c(=O)[nH]c1=O	.	.	6.0	.	.	.	/	/	DAX1 conf=.;SF1 AF2mut Luc=.
O=C(NC1CCCCC1)N1Cc2cc(Br)ccc2-n2nncc2C1	.	.	.	/	.	.	/	/
CC(C)CCP(=O)(O)O	.	.	.	/	.	.	/	/
COc1ccc(OC(=O)N(C)C[C@H]2OCc3cnnn3CCCC(=O)N([C@@H](C)CO)C[C@@H]2C)cc1	.	.	.	/	.	.	/	/
CSc1ccc(C(=O)C2CCCN(Cc3cc4ccccc4[nH]3)C2)cc1 (configuration not stated)	.	6.7	.	.	.	.	.	.
C[C@H](NC(=O)OCc1ccccc1)C(=O)NC(Cc1ccccc1)P(=O)(Oc1ccccc1)Oc1ccccc1 (some centres not stated)	.	.	.	/	.	.	/	/
OC(CN1CCCCC1)c1c[nH]c2ccccc12 (configuration not stated)	.	8.0	.	.	.	.	.	.
O=C(N/N=C/c1c(O)n(CCC2=CCCCC2)c(=O)[nH]c1=O)c1ccccc1	.	.	.	.	.	.	/	/
COc1ccc(NP2(=O)NCCCN2)cc1	.	.	.	.	.	.	/	/
Nc1ccccc1N=Cc1c(O)n(CCC2=CCCCC2)c(=O)[nH]c1=O	11	9.6	.	.	.	.	.	.
Cc1cccc(N=Nc2ccc(N(C)C)cc2)c1	13	8.7	.	.	.	1.0	.	.
c1ccc2sc(NC3=NCCN3)nc2c1	.	9.3	.	.	.	.	.	7.2
O=C(c1ccccc1)N1Cc2cc(Br)ccc2-n2nncc2C1	.	.	.	/	.	.	/	/
COc1ccc(Cl)cc1N=Cc1c(O)n(C)c(=O)n(C)c1=O	.	.	.	.	.	.	/	/
